According to PubChem BioAssay AID504882 (Broad Institute, 2011):
About 290 (24%) of roughly 1,200 compounds were called active. Roughly 9% stayed inconclusive and do not appear here. How the calls were made is not given here. A selection follows. Results with a measured potency or affinity are listed apart.

Assay: LCL viability reduction – cell-based, plate reader, cherry-picks, set 2, cytotoxicity control, dose response (AID 504882)
Conditions: EBV lymphoblastoid cells (LCL) viability; series mostly up to 19.5 µM

| Compound | outcome |
| --- | --- |
| O=C(O)c1cccc(Nc2ccnc(Nc3cccc(C(=O)O)c3)n2)c1 | inactive |
| COc1ccc(Nc2oc(COc3ccccc3OC)nc2C#N)cc1 | inactive |
| Cc1ccc(/C=C/C(=O)C2C(=O)c3ccccc3C2=O)cc1 | inactive |
| COc1ccc(-c2nc(CS(=O)CC(=O)NCc3ccc(Cl)cc3)c(C)o2)cc1 (centres undefined) | inactive |
| O=C(NCc1ccccc1)c1cccc(COc2ccc3c(c2)CCC3)c1 | inactive |
| CC(C)Oc1ccc(C2CC(=O)NC2=O)cc1 (centres undefined) | inactive |
| CCCCCc1ccc(-c2ccc(/C=C/C(=O)O)cc2)nc1 | inactive |
| C(=N\Nc1ccc2ccccc2n1)/c1ccc2c(c1)OCO2 | inactive |
| O=C(NCCOc1ccccc1)c1ccc2c(c1)OCO2 | inactive |
| COc1ccc(/C=C2\SC(=O)N(CCCC(=O)Nc3ccc(C(=O)O)cc3)C2=O)cc1 | inactive |
| Cc1cc(NC(=O)c2ccc(C)s2)n(-c2nc3ccccc3[nH]2)n1 | inactive |
| N=c1c(-c2nc3ccccc3[nH]2)cc(C(=O)c2cccs2)nn1-c1ccccc1 | inactive |
| CSc1ccccc1C(=O)N1CCC2(CC1)CC(=O)c1ccccc1O2 | inactive |
| CS(=O)(=O)Nc1ccc(C2=NN(S(C)(=O)=O)C(c3ccccc3)C2)cc1 (centres undefined) | inactive |
| Cc1cccc(NC(=O)Nc2c(C)n(C)n(-c3ccccc3)c2=O)c1C | inactive |
| CCc1ccccc1NC(=O)COC(=O)c1c(C)nsc1NC | inactive |
| CCc1ccc(/C=C2\SC(=S)N(CCCC(=O)Nc3ccccn3)C2=O)cc1 | inactive |
| CCN1CCN(Cc2ccc(NC(=O)c3ccc(C)c(NC(=O)c4nccn4C)c3)cc2C(F)(F)F)CC1 | inactive |
| CCN1CCN(Cc2ccc(NC(=O)c3ccc(C)c(NC(=O)c4ccno4)c3)cc2C(F)(F)F)CC1 | inactive |
| COC(=O)C(NS(=O)(=O)c1ccc(N2CCCC2=O)cc1)c1ccccc1 (centres undefined) | inactive |
| CC(=NNC(=S)N1CCCCCC1)c1cccc2cccnc12 | inactive |
| O=C(CSc1nnc(-c2cccc(S(=O)(=O)N3CCOCC3)c2)n1C1CCCCCC1)NCc1ccccc1 | inactive |
| N#CC(C#N)c1ccnc2ccccc12 | inactive |
| CC(CCc1ccco1)N(C)S(=O)(=O)c1csc(C(N)=O)c1 (centres undefined) | inactive |
| CC1CCCN(C(=O)COC(=O)c2n[nH]c3ccccc23)C1 (centres undefined) | inactive |
| CCN(C(=O)c1cccc(NC(=O)c2ccccc2)c1)C1CCCCC1 | inactive |

| Compound | outcome |
| --- | --- |
| Brc1cccc(CSc2nnc(-c3ccncc3)o2)c1 | inactive |
| O=c1oc2ccccc2c(O)c1/C=N/c1ccccn1 | inactive |
| CCc1nn2cc(-c3ccccc3)nc2s1 | inactive |
| O=C(NCC1CCOCC1)c1ccc(OC2CCN(Cc3ccccn3)CC2)cc1 | inactive |
| Cc1ccc(C(=O)Nc2cccc(C(F)(F)F)c2)cc1NC(=O)c1ccno1 | inactive |
| COc1cnc(-c2ccccn2)nc1Sc1ccccc1Cl | inactive |
| CCOc1ccc(NC(=O)CCc2nnc3ccc(N4CCC5(CC4)OCCO5)nn23)cc1 | inactive |
| C[C@H](CO)N1C[C@H](C)[C@@H](CN(C)C(=O)NC2CCCCC2)Oc2c(NS(=O)(=O)c3cn(C)cn3)cccc2C1=O | inactive |
| CC1=CC(=NOC(=O)/C=C/c2ccccc2)C=C(C)C1=O | inactive |
| CCc1ccccc1N(CC(=O)NCc1ccco1)C(=O)c1snc(C(N)=O)c1N | inactive |
| Cc1ccc(C(=O)Nc2cccc(C(=O)N/N=C/c3ccccc3F)c2)cc1 | inactive |
| Oc1cccc(/C=N/NC(=S)NCCN2CCOCC2)c1O | inactive |
| Cc1ccc(S(=O)(=O)N2c3ccccc3-c3c(ssc3=S)C2(C)C)cc1 | inactive |
| Cc1ccc(S(=O)(=O)N2CCN(C(=O)COC(=O)COc3ccc(Cl)cc3)CC2)c(C)c1 | inactive |
| O=C(Nc1nnc(N2CCCCCC2)s1)c1cc(-c2ccc(Br)cc2)on1 | inactive |
| O=C(c1ccc(COc2ccccc2Cl)o1)N1CCCC1 | inactive |
| Oc1c(N=NC(=S)Nc2ccccc2F)c2ccccc2n1Cc1ccc(F)cc1 | inactive |
| COc1ccc(NC(=O)C2CCCN(S(=O)(=O)c3cccc4nonc34)C2)c(OC)c1 (centres undefined) | inactive |
| CC1=C(CC(=O)O)c2cc(F)ccc2C1=Cc1ccc(S(C)(=O)=O)cc1 | inactive |
| Cc1cc(NCCCn2ccnc2)n2ncc(-c3ccccc3)c2n1 | inactive |
| CSc1nc(C)nc2c1c(=O)n(C)c(=O)n2C | inactive |
| Cc1ccc(S(=O)(=O)N2CCCCC2)cc1NC(=O)CNc1ccccc1N1CCCC1=O | inactive |
| COc1ccc(Nc2oc(COc3ccc(Cl)cc3)nc2C#N)cc1 | inactive |
| COCC(=O)N1CCC(Oc2ccc(C(=O)N3C[C@H]4CC[C@H]3C4)cc2)CC1 | inactive |
| O=C(CCS(=O)(=O)c1ccccc1)Nc1nccs1 | inactive |
| COc1ccc(OC)c(NC(=O)COc2coc(CN3CCc4ccccc43)cc2=O)c1 | inactive |

| Compound | outcome |
| --- | --- |
| O=C(OCc1nc2ccccc2s1)[C@@H]1CCCN1S(=O)(=O)c1ccccc1F | inactive |
| Cn1cccc1/C=C1\CC(C(C)(C)C)C/C(=C\c2cccn2C)C1=O (centres undefined) | inactive |
| COc1ccccc1-n1c(-c2ccccc2)n[nH]c1=S | inactive |
| CC(=O)c1ccc(-n2nnnc2SCC(=O)N2CCc3ccccc3C2)cc1 | inactive |
| CCN(Cc1ccncc1)C(=O)CCc1ccccc1 | inactive |
| Cn1cccc1-c1cc(C(=O)N2CCc3c([nH]c4ccccc34)C2c2ccccn2)[nH]n1 (centres undefined) | inactive |
| Cc1ccc(CCNC(=O)Cc2ccc(NC3=NC4CS(=O)(=O)CC4S3)cc2)cc1 (centres undefined) | inactive |
| Cn1c(=O)c2ncn(CC(=O)O)c2n(C)c1=O | inactive |
| CCOc1cc(C(=O)OC(C)C(=O)Nc2ncc(Cl)cc2Cl)ccc1OCC(=O)N1CCOCC1 (centres undefined) | inactive |
| CC(=O)N1c2ccc(S(=O)(=O)N3CCC(C(=O)N4CCN(c5ccc(Cl)cc5)CC4)CC3)cc2CC1C (centres undefined) | inactive |
| O=C1c2cccc3c(O)ccc(c23)C(=O)N1c1ccc(Cl)cc1 | inactive |
| C/C(=N\NS(=O)(=O)c1ccc([N+](=O)[O-])cc1)c1cccs1 | inactive |
| COc1cccc(-c2nc(NCc3ccccc3)c3ccccc3n2)c1O | inactive |
| COc1cccc(/C=N/Nc2ncnc(N)c2[N+](=O)[O-])c1OC | inactive |
| COc1cccc(C(=O)O/N=C(\N)c2ccccn2)c1OC | inactive |
| O=C(O)c1ccc(-n2cncn2)c([N+](=O)[O-])c1 | inactive |
| O=c1c([N+](=O)[O-])cn(Cc2ccccc2)c(=O)n1Cc1ccccc1 | inactive |
| COc1cc(C(c2sc3nc(C)nn3c2O)N2CCc3ccccc3C2)cc(OC)c1OC (centres undefined) | inactive |
| COc1cccc(C2Nc3ccc4ccccc4c3C3=C2C(=O)CC(C)(C)C3)c1OCC(=O)O (centres undefined) | inactive |
| Cc1c(C=O)c2ccccn2c1C(=O)c1ccccc1Cl | inactive |
| Clc1ccc(-c2nnc(NC3=NCCCCC3)o2)cc1 | inactive |
| C[C@@H](OC(=O)c1[nH]cnc1C(=O)N1CCc2ccccc2C1)c1ccccc1 | inactive |
| COc1ccc(CCNC(=O)CSC(=O)c2ccccc2)cc1OC | inactive |
| O=C(O)c1cn2c3c(ccc(Cl)c3c1=O)OCC2 | inactive |
| CCCCN1C2CCCC1CC(NC(=O)C1CCCCC1)C2 (centres undefined) | inactive |
| O=C(NCc1ccco1)C1CC(=O)N(c2cccc(Cl)c2)C1 (centres undefined) | inactive |

| Compound | outcome |
| --- | --- |
| O=C(COC(=O)c1ccc(S(=O)(=O)NCc2ccco2)cc1)Nc1ccc(Cl)cn1 | inactive |
| COc1ccc(-n2cc(C(=O)c3ccccc3O)cn2)cc1 | inactive |
| CCc1ccc(/C=C2\SC(=S)N(CCCC(=O)NC3=NCCS3)C2=O)cc1 | inactive |
| COc1cccc(C(=O)N2CCN(c3nc4cc(C)cc(C)c4cc3C#N)CC2)c1 | inactive |
| CCCSc1ccc([C@@H]2[C@H]3C(=O)N(C)C(=O)[C@H]3[C@]3(C(=O)OC)CCCN23)cc1OC | inactive |
| CCCn1c(C)cc(C(=O)CN2C(=O)c3ccccc3S2(=O)=O)c1C | inactive |
| CCSc1nnc(NC(=O)CSc2nnc(-c3c[nH]c4ccccc34)n2CC)s1 | inactive |
| CC(=O)c1ccccc1OCC(=O)Nc1cccc(S(=O)(=O)N2CCCC2)c1 | inactive |
| O=C(CCCN1C(=O)[C@H]2CC=CC[C@H]2C1=O)NCc1nc(-c2ccc(Cl)cc2)no1 | inactive |
| Cc1cccc(-n2c(O)c(C=Nc3c(C)n(C)n(-c4ccccc4)c3=O)c3ccccc3c2=O)n1 | inactive |
| COC(=O)C1=C(C)N(c2cc(C)cc(C)c2)/C(=C/c2ccc(O)cc2)C1=O | inactive |
| COc1cc(N)c(Cl)cc1C(=O)NC1CCN(Cc2ccccc2)CC1 | inactive |
| Cc1cccc(Nc2nc(Cl)ncc2F)c1C | inactive |
| Cc1ccccc1C(=O)N1CCN(c2ccc(NC(=O)c3cccs3)cc2)CC1 | inactive |
| COc1cc(OC)cc(C(=O)N[C@H](C(=O)OCC(=O)c2ccc(C)c([N+](=O)[O-])c2)C(C)C)c1 | inactive |
| CCOC(=O)Oc1c(OC)cc(C(=O)O[C@@H]2C[C@@H]3CN4CCc5c([nH]c6cc(OC)ccc56)[C@H]4C[C@@H]3[C@H](C(=O)OC)[C@H]2OC)cc1OC | inactive |
| CCOC(=O)c1nc(NCc2ccccc2F)c2ccccc2n1 | inactive |
| CCOC(=O)c1cc(-c2ccccc2)n(CC(=O)Nc2cccc(OC)c2)c1C | inactive |
| COCCn1c(C)cc(C(=O)COc2ccc(C)nc2[N+](=O)[O-])c1C | inactive |
| COC(=O)c1[nH]c2ccc(C)cc2c1NC(=O)NC1CCCCC1 | inactive |
| CN(CC(=O)Nc1cccnc1)S(=O)(=O)c1ccc(Br)cc1 | inactive |
| COc1ccccc1OCc1ccc(C(=O)c2ccccc2)cc1 | inactive |
| COc1cc(C2CC(=O)N3CN(Cc4ccccc4)CSC3=C2C#N)ccc1OCc1ccccc1 (centres undefined) | inactive |
| O=C(O)C1CC(=O)N(c2ccc(Br)cc2)C1 (centres undefined) | inactive |
| CNS(=O)(=O)c1cccc(C(=O)OCC(=O)c2ccc3c(c2)OCCO3)c1 | inactive |
| COc1ccc(OC)c2[nH]c(=O)c(CCNC(=O)c3ccc(S(=O)(=O)N(C)C)cc3)cc12 | inactive |
